# The whole screen tested about 87,000 compounds, of which about 540 (0.62%) were called active. How the calls were made is not given here. The list comes from a sample in which actives are over-represented; it also holds similar structures and randomly drawn compounds. Where a call stands in place of a potency, no number is given. Potency and affinity values are given separately.
# Assay: MT1-MMP gene expression reporter suppression – cell-based, luciferase reporter, luminescence (AID 618);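 further: actives suppress MT1-MMP promoter-driven transcription so potencies describe inhibitors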
# Conditions: MT1-MMP promoter luciferase reporter cells
row,SMILES,outcome
1,COc1cc(C2C(C#N)=C(N)Oc3cc(O)ccc32)cc2c1OCO2 (stereo not given),inactive
2,CCCCC(=O)Nc1ccc(C(=O)N2CCC(C(=O)OCC)CC2)cc1,inactive
3,C=CCNc1sc(C(=O)c2ccc(Br)s2)c(N)c1C#N,inactive
4,COc1ccccc1NC(=O)N1CCN(c2ccc3nncn3n2)CC1,inactive
5,COc1ccc(-c2nn(-c3ccccc3)cc2C(=O)N2CCOCC2)cc1,inactive
6,CC(C)CCn1c(N)c(S(=O)(=O)c2cccs2)c2nc3ccccc3nc21,active
7,Cc1ccnn1CC(=O)N/N=C/c1ccco1,inactive
8,CSc1nc2nc(C(F)(F)F)cc(-c3ccccc3)n2n1,inactive
9,Cc1nn(C)cc1C1C2=C(CC(C)(C)CC2=O)OC2=C1C(=O)CC(C)(C)C2,inactive
10,Cc1nc2ccc3nc(NC(=O)C4COc5ccccc5O4)sc3c2s1 (stereo not given),inactive
11,CCCNc1cc(C)oc(=O)c1C(=O)CCC,inactive
12,CCOc1ccc(S(=O)(=O)N(C)c2ccc(OCC(=O)N3CCOCC3)cc2)cc1,inactive
13,COc1cccc2c1C(=O)c1c(O)c3c(c(O)c1C2=O)C[C@@](O)(C(=O)CO)C[C@@H]3O[C@H]1C[C@H](N)[C@H](O)[C@H](C)O1,inactive
14,COc1ccc(-c2nc(-c3ccccc3)no2)c(OC)c1,active
15,O=C(CNC(=O)c1ccc(Br)o1)Nc1cccc(-c2cnc3ccccc3n2)c1,inactive
16,Clc1ccc(-n2ncc3c(N4CCCC4)ncnc32)cc1,inactive
17,CNc1cc([N+](=O)[O-])ccc1N/C=C/C(=O)c1cccs1,inactive
18,CC(C)CC(=O)Nc1ccc(-c2cn3ccsc3n2)cc1,inactive
19,O=C(NCC(c1cccs1)N1CCOCC1)c1ccc(Cl)s1 (stereo not given),active
20,O=C(NCCCc1ccccc1)c1cnc2n(c1=O)CCS2,inactive
21,CCOC(=O)N1CCC(NC(=O)C2CCN(S(=O)(=O)N3CCC(C)CC3)CC2)CC1,inactive
22,CCOC(=O)C1=NN(c2ccc(OC)cc2)C(c2ccccc2)CC1=O (stereo not given),inactive
23,CCC(C(=O)c1ccc(O)cc1)c1ccccc1 (stereo not given),inactive

row,SMILES,outcome
1,COc1ccc(C(=O)NCCCN2CCCC2=O)cc1,inactive
2,CC1=CC(C)(C)N(S(=O)(=O)c2ccc(C)cc2)c2ccc(C)cc21,active
3,COc1ccc(OC)c(NS(=O)(=O)c2ccc(N3CCCC3=O)cc2)c1,active
4,CC(=O)c1ccc(Oc2cc(C)nc(-n3nc(C)cc3C)n2)cc1,active
5,CCCCn1c(SCC(=O)N2CCOCC2)nnc1-c1cccs1,inactive
6,COC(=O)c1ccccc1NC(=O)CN1CCC(NC(=O)c2ccccc2C)CC1,inactive
7,COc1ccc(C2C(C#N)=C(C)NC3=C2C(=O)c2ccccc23)cc1 (stereo not given),inactive
8,COc1ccc(S(=O)(=O)N2C3CCC2CC(NC(=O)NC2CCCCC2)C3)cc1 (stereo not given),inactive
9,Cc1nc2cc(NC(=O)N3c4ccccc4CC3C)ccc2o1 (stereo not given),inactive
10,Cc1cccc(OCC(=O)Nc2ccc3c(c2)OCO3)c1C,inactive
11,Cc1ncc(S(=O)(=O)c2ccc(Cl)cc2)c(-c2ccccc2)n1,inactive
12,Cc1csc(NC(=O)c2cc3c(s2)CCCCC3)n1,inactive
13,COc1ccccc1NC(=O)COc1ccc(CO)cc1Cl,inactive
14,Oc1ccc(CN2CCc3ccccc3C2)c2cccnc12,inactive
15,CN(C)S(=O)(=O)c1ccc(C(=O)OCC(=O)NC(=O)NCc2ccccc2)cc1,inactive
16,Cn1c(SCc2ccon2)nc2ccccc2c1=O,inactive
17,COc1ccccc1C(=O)Nc1ccc2c(c1)OCCO2,inactive
18,CCCCS(=O)(=O)/C=C/[C@H]1[C@H](S(=O)(=O)CCCC)[C@H]2C=C[C@@H]1C2,inactive
19,Cc1ccc(C(=O)N2CCN(c3cccc(Cl)c3)CC2)cc1C,inactive
20,c1ccc2[nH]c(-c3ccnc4ccccc34)nc2c1,inactive
21,CCOc1cc(-c2noc(N)c2C(=O)OC)cc(OCC)c1OCC,inactive
22,CCOc1ccc2nc(NC(=O)c3cnc(C)cn3)sc2c1,inactive
23,CC1=CC(C)(C)Nc2ccc(OC(=O)c3cccnc3)cc21,inactive

row,SMILES,outcome
1,CC(C)NC(=O)c1c2c(nc3ccccc13)CCCC2,inactive
2,COC(=O)Cc1ccc(NC(=O)c2ccc(C)c(C)c2)cc1,inactive
3,O=C1c2ccccc2C(=O)N1CCOCCN1C(=O)c2ccccc2C1=O,inactive
4,c1ccc(-c2noc(-c3ccco3)n2)nc1,inactive
5,CCOC(=O)c1n[nH]c2ccccc12,inactive
6,CCOC(=O)Cn1cc(C(=O)OC)c2ccccc21,inactive
7,CC(=O)c1c(C(C)=O)c(C)n(-c2nc(-c3ccc(Br)cc3)c(C)s2)c1C,inactive
8,c1ccc2oc(SCc3cn4ccccc4n3)nc2c1,inactive
9,CCCNC(=O)Cn1cnc2sc(C(=O)NCCN(CC)CC)c(C)c2c1=O,inactive
10,c1ccc(-c2cn3c(n2)CCC3)cc1,inactive
11,N#Cc1nn(-c2ccccc2)nc1N1CCCCC1,inactive
12,CCCCOc1ccccc1C1NC(=O)NC(C)=C1C(=O)OCCOCC (stereo not given),inactive
13,CCCC(C)NC(=O)C1CCN(S(=O)(=O)c2ccccc2)CC1 (stereo not given),inactive
14,COc1ccc(C2=Nc3cc(C)ccc3OC2)cc1,inactive
15,CC(=O)N1CCc2[nH]c3ccccc3c2C1,inactive
16,Cc1c(C(=O)OC2CCCC2)[nH]c2c1C(=O)CC(c1ccco1)C2 (stereo not given),active
17,COC(=O)c1cccc(NC(=O)c2cnoc2C)c1,inactive
18,O=C(CCN1C(=O)COc2ccccc21)NCc1cccnc1,inactive
19,COc1ccc(-c2c(C)n([O-])c(C)c(C)[n+]2=O)cc1,inactive
20,Cc1cc(N2CCOCC2)nc(SCC(=O)c2ccccc2)n1,inactive
21,Cn1c(SCC(=O)N2CCOCC2)nc(O)cc1=O,inactive
22,Cn1c(=O)c2c(nc(NCc3ccccc3)n2Cc2ccc(F)cc2)n(C)c1=O,inactive
23,CC(=O)NC(c1ccco1)c1ccc2cccnc2c1O (stereo not given),inactive

row,SMILES,outcome
1,Cc1nc2ccccc2c(=O)n1/N=C/c1ccc(N(C)C)cc1,inactive
2,COc1ccc(CCNS(=O)(=O)c2ccc(N3CCCC3=O)cc2)cc1,inactive
3,Brc1ccc(NC2=Nc3ccccc3CC2)cc1,inactive
4,COc1ccc(CC(=O)Nc2cc(C)ccn2)cc1,inactive
5,Cc1ccc(NC(=O)CS(=O)CC(=O)NCC2OCCc3ccccc32)c(C)c1 (stereo not given),inactive
6,CC(C)Cc1ccc(S(=O)(=O)N2CCOCC2)cc1,inactive
7,COc1ccc(CCNc2oc(-c3ccco3)nc2C#N)cc1,inactive
8,O=C(Nc1cccc(O)c1)c1ccccc1,inactive
9,C=COCCn1c(=N)n(CCC)c2ccccc21,inactive
10,O=C(O)c1ccc(COc2ccc(CO)cc2Cl)cc1,inactive
11,O=C(Cc1cccs1)NCc1cccs1,inactive
12,Cc1ccc(NC(=O)Cc2cn3ccsc3n2)nc1,inactive
13,COc1ccc(N2CCN(C(=O)CCNS(=O)(=O)c3cccs3)CC2)cc1,inactive
14,O=C(/C=C\Nc1cccc(F)c1)c1ccc2c(c1)OCO2,inactive
15,CN(C)c1ccc(-c2noc(-c3ccccc3O)n2)cc1,active
16,CCOc1cccc(CNn2cnnc2)c1OCc1ccccc1,inactive
17,Cc1cccc(NC(=O)c2cnc3ccccn3c2=O)c1,inactive
18,CCCCn1c(C(C)NC(=O)c2cccs2)nc2ccccc21 (stereo not given),inactive
19,CC(=O)c1c(C)nn(C(=O)N2CCOCC2)c1C,inactive
20,COC(=O)CSc1nsc(SCC(=O)OC)n1,inactive
21,Cn1c(=NC(=O)CCl)sc2ccccc21,active
22,CCCN(CCC)S(=O)(=O)c1ccc(NS(=O)(=O)c2ccc(F)cc2)cc1,inactive
23,Oc1ccc(/C=C/c2cc(O)cc(O)c2)cc1,active

row,SMILES,outcome
1,COCCCN1C(=O)C(=O)/C(=C(/O)c2ccc(OC(C)C)cc2)C1c1ccncc1 (stereo not given),inactive
2,COc1ccc(C(=O)Nn2c(SCC(=O)c3ccc(Cl)cc3)nc3ccccc3c2=O)cc1,inactive
3,CN(C)CCCN1c2ccccc2Sc2ccc(Cl)cc21,inactive
4,Cc1nn2cc(-c3ccccc3)nc2[nH]c1=O,inactive
5,CC(C)(C)C(=O)Nc1ccc2oc(-c3cc(F)c(F)cc3Cl)nc2c1,inactive
6,O=C1CC(N2CCC(c3nc4ccccc4o3)CC2)C(=O)N1c1ccc(Cl)cc1 (stereo not given),inactive
7,Cc1nnc(SCC(=O)Nc2cc(C(F)(F)F)ccc2N2CCOCC2)o1,inactive
8,CCNc1nc(Oc2ccc(=O)[nH]n2)nc(N2CCOCC2)n1,inactive
9,O=C(Oc1ccc2ccccc2c1)c1ccccc1,inactive
10,Cc1ccc(SCc2nc(-c3ccccc3)no2)cc1,inactive
11,CCN1C(c2ccc(F)cc2)=CS/C1=C(\C#N)c1nnc2n1-c1ccccc1SC2,inactive
12,CN1CCN(Cc2cc(COCc3ccccc3)c3cccnc3c2O)CC1,inactive
13,Cc1cc(C)c(S(=O)(=O)N2CCC(C(=O)NCc3ccco3)CC2)c(C)c1,inactive
14,Cc1cccc(NC(=O)CSc2nnc(-c3ccccc3C)o2)c1,inactive
15,COc1cc(OC)cc(-n2nnnc2SCC(=O)N2CCCC2)c1,inactive
16,CC(C)(C)c1cc(NCCCn2ccnc2)n2ncc(-c3ccc(Cl)cc3)c2n1,inactive
17,Nc1ccc(-c2nc3ccccc3[nH]2)cc1,inactive
18,CCC(C)(C)n1nnnc1C(c1cc2ccc(OC)cc2[nH]c1=O)N1CCc2ccccc21 (stereo not given),inactive
19,COc1cc(C(=O)N2CCN(C(=O)c3ccccc3)CC2)cc(OC)c1OC,inactive
20,COc1ccc(-c2cc3nc(C)c(CCC(=O)NC(C)CCc4ccco4)c(C)n3n2)c(OC)c1 (stereo not given),inactive
21,Cc1nc(SCC(N)=O)[nH]c(=O)c1Cc1ccc(OC(C)C)cc1,inactive
22,O=C(CSc1nc2ccccc2[nH]1)Nc1cc(C(F)(F)F)ccc1N1CCOCC1,inactive
23,Cc1ccc2cc(CN(CC3CCCO3)S(=O)(=O)c3c(C)ccc4nsnc34)c(=O)[nH]c2c1 (stereo not given),inactive
